Results on 10 molecules are retold here after publication PMC5540273 (PLoS ONE, 2017).

Some test systems named below: MAPKAPK5; MARK1; MARK2; MARK3; MARK4; MAST1; MELK; MERTK; MET; MKK7; MKNK1; MKNK2.
Details in all cases: concentration: 1 μM, replicates: in singlicate; n = 1
The test system of a further experiment is T1, MEK1.
T1 construct: gene MAP2K1

Another experiment relates to T2, MEK2.
T2 construct: gene MAP2K2

The next experiment has as its system T3, MEK3.
T3 construct: gene MAP2K3

The next experiment has as its system T4, MEK4.
T4 construct: gene MAP2K4

The subject of another experiment is T5, MEK5.
T5 construct: gene MAP2K5

The next experiment relates to T6, MEK6.
T6 construct: gene MAP2K6

A further experiment relates to T7, MINK.
T7 construct: gene MINK1

The test system of the next experiment is T8, MLCK.
T8 construct: gene MYLK3
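Note: KINOMEscan kinase panel screen.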

In the case of `N#Cc1cnc2cc(-c3cnc(CNCCN4CCOCC4)s3)ccc2c1Nc1ccc(Oc2ccccc2)cc1` [GW664114], the “%Inh” value is on record as 0% in the experiment with MAPKAPK5; 35% in the experiment with MARK1; 0% in the experiment on MARK2; 9% in the experiment with MARK3; 5% in the experiment with MARK4; 0% with MAST1. Moreover, the “%Inh” value was 100% with MEK1; 100% in the experiment with MEK2; 9% in the experiment with MEK3; 80% in the experiment with MEK4; 99.9% in the experiment with MEK5; 0% in the experiment on MEK6. The “%Inh” value with MELK was found to be 15%; in the experiment on MERTK, 72%; in the experiment on MET it was 7%; in the experiment on MINK, 95.2%; in the experiment on MKK7 it was 6%; with MKNK1, 6%. For the same molecule, the “%Inh” value came to 6% in the experiment on MKNK2 and 0% with MLCK.
With `CN(C)c1ncnc2nc[nH]c12` [SKF-31736], the “%Inh” value turned out to be 0% in the experiment with MAPKAPK5; 0% with MARK1; 9% in the experiment on MARK2; 23% with MARK3; 9% in the experiment with MARK4; 49% in the experiment on MAST1. In addition, the “%Inh” value in the experiment on MEK1 turned out to be 28%; in the experiment on MEK2, 46%; in the experiment with MEK3 it was 54%; in the experiment on MEK4 it was 8%; with MEK5 it was 51%; in the experiment with MEK6 it was 0%. Besides, the “%Inh” value in the experiment on MELK amounted to 0%; in the experiment on MERTK it was 10%; in the experiment on MET, 0%; with MINK, 2%; with MKK7, 20%; with MKNK1, 0%. Also, the “%Inh” value with MKNK2 and in the experiment on MLCK was 0% in each case.
As for `CN(c1ccc2c(c1)nc(NCc1ccccc1)n2C)c1ccnc(Nc2ccc(CS(C)(=O)=O)cc2)n1.Cl` [GW811603], the “%Inh” value in the experiment with MAPKAPK5 is 0%; in the experiment on MARK1, 30%; in the experiment on MARK2, 0%; in the experiment on MARK3, 0%; in the experiment with MARK4 it was 5%; in the experiment on MAST1 it was 31%. Besides, the “%Inh” value in the experiment with MEK1 is 0%; in the experiment on MEK2, 0%; in the experiment on MEK3, 51%; in the experiment with MEK4 it was 34%; in the experiment on MEK5 it was 89%; in the experiment with MEK6 it was 0%. Further, the “%Inh” value in the experiment with MELK was determined as 17%; with MERTK, 36%; in the experiment on MET, 46%; in the experiment on MINK, 0%; in the experiment with MKK7, 23%; with MKNK1 it was 54%. Moreover, the “%Inh” value in the experiment on MKNK2 is 43%; in the experiment on MLCK, 0%.
Turning to `Cl.O=C(Nc1ccc(Oc2ccc3[nH]c(NC(=O)c4ccco4)nc3c2)cc1)Nc1cc(C(F)(F)F)ccc1F` [GW683134], the “%Inh” value stood at 0% in the experiment on MAPKAPK5; 0% in the experiment on MARK1; 0% with MARK2; 0% in the experiment on MARK3; 6% in the experiment on MARK4; 8% with MAST1. In addition, the “%Inh” value with MEK1 was 0%; in the experiment with MEK2, 0%; in the experiment with MEK3 it was 0%; in the experiment on MEK4, 10%; in the experiment on MEK5, 85%; in the experiment with MEK6, 0%. In addition, the “%Inh” value is 0% in the experiment with MELK; 99.6% in the experiment on MERTK; 83% in the experiment on MET; 0% in the experiment on MINK; 0% in the experiment with MKK7; 46% in the experiment with MKNK1. Further, the “%Inh” value in the experiment on MKNK2 amounted to 93.5%; in the experiment on MLCK, 15%.
On to `CN1CCN(Cc2ccc(NC(=O)Nc3ccc(N(C)c4ccnc(Nc5ccc(CS(C)(=O)=O)cc5)n4)cc3)cc2)CC1.Cl` [GW827654], for which the “%Inh” value in the experiment with MAPKAPK5 is listed as 13%; in the experiment on MARK1, 32%; with MARK2, 60%; with MARK3, 61%; in the experiment on MARK4, 31%; with MAST1, 32%. Also, the “%Inh” value came to 1% in the experiment with MEK1; 25% with MEK2; 74% in the experiment with MEK3; 86% in the experiment on MEK4; 99.1% with MEK5; 0% with MEK6. Moreover, the “%Inh” value with MELK came out at 32%; with MERTK, 72%; with MET, 67%; in the experiment on MINK, 95.6%; with MKK7, 0%; with MKNK1, 96.7%. Moreover, the entries for the “%Inh” value in the experiment on MKNK2 and in the experiment with MLCK were 100% and 26%, respectively.
Turning to `COC(=O)Nc1nc2ccc(Oc3ccc(CC(=O)Nc4cc(C(F)(F)F)ccc4F)cc3)cc2[nH]1` [GW680903], the “%Inh” value is 0% in the experiment with MAPKAPK5; 0% with MARK1; 100% in the experiment with MARK2; 5% in the experiment with MARK3; 0% with MARK4; 0% with MAST1. Besides, the “%Inh” value amounted to 0% in the experiment on MEK1; 0% in the experiment on MEK2; 0% in the experiment with MEK3; 29% in the experiment with MEK4; 31% with MEK5; 0% in the experiment with MEK6. In addition, the “%Inh” value in the experiment on MELK amounted to 0%; in the experiment on MERTK it was 44%; in the experiment with MET it was 0%; in the experiment with MINK, 0%; in the experiment with MKK7 it was 8%; with MKNK1, 13%. Also, the “%Inh” value worked out at 3% in the experiment on MKNK2 and 0% in the experiment on MLCK.
For `CCOc1nccc(-c2c(-c3ccc(F)cc3)ncn2C2CCNCC2)n1` [SB-249175], the “%Inh” value stood at 39% with MAPKAPK5; 3% with MARK1; 29% in the experiment with MARK2; 0% in the experiment on MARK3; 0% in the experiment on MARK4; 0% in the experiment with MAST1. For the same molecule, the “%Inh” value was determined as 28% in the experiment with MEK1; 31% in the experiment on MEK2; 43% in the experiment with MEK3; 21% with MEK4; 26% in the experiment on MEK5; 18% in the experiment on MEK6. In addition, the “%Inh” value in the experiment with MELK stood at 0%; in the experiment with MERTK, 18%; with MET it was 0%; with MINK it was 49%; with MKK7, 7%; with MKNK1, 57%. Moreover, the entries for the “%Inh” value in the experiment on MKNK2 and in the experiment with MLCK were 46% and 2%, respectively.
With `Nc1ncnc2scc(-c3ccc(NC(=O)Cc4cc(F)ccc4F)cc3)c12.O=C(O)C(F)(F)F` [SB-731254-M], the “%Inh” value amounted to 10% in the experiment on MAPKAPK5; 27% with MARK1; 31% with MARK2; 0% in the experiment with MARK3; 6% in the experiment with MARK4; 21% with MAST1. The “%Inh” value in the experiment with MEK1 was found to be 24%; in the experiment on MEK2, 19%; in the experiment on MEK3, 23%; in the experiment with MEK4, 18%; in the experiment on MEK5, 99.7%; in the experiment on MEK6, 11%. For the same molecule, the “%Inh” value is given as 4% with MELK; 14% in the experiment with MERTK; 0% in the experiment with MET; 35% with MINK; 0% in the experiment with MKK7; 0% with MKNK1. Further, the “%Inh” value in the experiment with MKNK2 came to 47%; in the experiment with MLCK, 60%.
Regarding `CN(c1ccc(NC(=O)Nc2cccc(Cl)c2)cc1)c1ccnc(N)n1.Cl` [GW830707], the “%Inh” value turned out to be 0% in the experiment on MAPKAPK5; 0% in the experiment on MARK1; 0% in the experiment on MARK2; 43% in the experiment on MARK3; 5% in the experiment with MARK4; 84% in the experiment with MAST1. The “%Inh” value in the experiment with MEK1 was 16%; in the experiment on MEK2 it was 23%; with MEK3, 0%; in the experiment on MEK4 it was 0%; with MEK5, 48%; with MEK6 it was 0%. Further, the “%Inh” value with MELK is reported as 11%; in the experiment on MERTK, 0%; in the experiment on MET, 1%; with MINK it was 0%; with MKK7, 17%; in the experiment on MKNK1, 52%. For the same molecule, the “%Inh” value in the experiment with MKNK2 is on record as 95.6%; in the experiment with MLCK, 10%.
Regarding `Fc1cc(Cl)ccc1Nc1ccnc2cc(-c3ccc(CN4CCOCC4)o3)ccc12` [GW560109], the “%Inh” value in the experiment with MAPKAPK5 amounted to 0%; in the experiment on MARK1, 0%; in the experiment with MARK2, 0%; in the experiment with MARK3, 2%; in the experiment on MARK4, 0%; in the experiment with MAST1, 3%. Also, the “%Inh” value with MEK1 is reported as 0%; with MEK2 it was 38%; in the experiment on MEK3, 0%; in the experiment with MEK4, 31%; in the experiment with MEK5 it was 99.8%; in the experiment with MEK6, 0%. Also, the “%Inh” value is reported as 0% in the experiment on MELK; 28% with MERTK; 51% in the experiment with MET; 58% with MINK; 10% with MKK7; 13% in the experiment with MKNK1. Moreover, the “%Inh” value in the experiment with MKNK2 came out at 77%; in the experiment with MLCK, 0%.
